{"source": "PubChem BioAssay AID1051", "about": "(The Scripps Research Institute Molecular Screening Center, 2008)", "note": "About 340 (0.34%) of roughly 99,000 compounds were called active. For the sample, actives were picked, then their nearest neighbours and some compounds at random. Unmarked numbers belong to inactive results. Rule as the data show it: active = TR-FRET ratio above about 2300; inactive = the rest."}
{"experiment": "TR-FRET detection interference compounds, primary screen, artefact control for PPARgamma SRC-1 recruitment agonists, biochemical, TR-FRET emission ratio (AID 1051)", "conditions": "TR-FRET detection artefact counter-screen, at 8 µM, active compounds read high"}
{"smiles": "COc1ccc(N2CCN(CCCNC(=O)C3CCN(S(=O)(=O)N4CCOCC4)CC3)CC2)cc1", "TR-FRET ratio": 1660}
{"smiles": "O=C(NNC1=C(C(=O)C(F)(F)F)CCC1)c1ccncc1", "TR-FRET ratio": 1980}
{"smiles": "COc1cc(C(=O)OCc2ccc([N+](=O)[O-])cc2)cc(OC)c1OC", "TR-FRET ratio": 1470}
{"smiles": "CCc1ccccc1N1C(=O)C2C3CC(=O)C(c4ccccc43)C2C1=O", "note": "(stereo unspecified)", "TR-FRET ratio": 1650}
{"smiles": "Cc1ccnc(NS(=O)(=O)c2ccc(NC(=O)c3ccc(S(=O)(=O)N(C)C)cc3)cc2)n1", "TR-FRET ratio": 1700}
{"smiles": "COc1ccc(OCCCC(=O)Nc2nnc(C3CCCO3)s2)cc1", "note": "(stereo unspecified)", "TR-FRET ratio": 1980}
{"smiles": "COc1ccccc1-c1nnc(NC(=O)c2cccc(N3C(=O)CCC3=O)c2)o1", "TR-FRET ratio": 1920}
{"smiles": "CCOC(=O)CCCNC(=O)COC(=O)/C=C/c1ccc2c(c1)OCO2", "TR-FRET ratio": 1620}
{"smiles": "C=CCn1c(=NC(=O)c2cccs2)sc2cc(NC(C)=O)ccc21", "TR-FRET ratio": "2340 (active)"}
{"smiles": "COc1cccc(NC(=S)NCc2ccccn2)c1", "TR-FRET ratio": 1990}
{"smiles": "CCC(=O)N(Cc1cc2ccccc2[nH]c1=O)c1ccc(OC)cc1", "TR-FRET ratio": 1990}
{"smiles": "CCOc1ccc(/C=N/NC(=O)C(C)Sc2ccccn2)cc1OCC", "note": "(stereo unspecified)", "TR-FRET ratio": 1650}
{"smiles": "COc1ccc(C/C(C)=N/NC(=O)c2ccncc2)cc1", "TR-FRET ratio": 1920}
{"smiles": "CC(NC(=O)COC(=O)c1ccc2c(c1)OCO2)c1ccccc1", "note": "(stereo unspecified)", "TR-FRET ratio": 1700}
{"smiles": "CCOC(=O)c1sc(-c2cccc([N+](=O)[O-])c2)cc1N", "TR-FRET ratio": 1540}
{"smiles": "CCN(CC)C(=O)Cn1cc(S(=O)(=O)CC(=O)NCc2ccc3c(c2)OCO3)c2ccccc21", "TR-FRET ratio": 1870}
{"smiles": "COCC(C)NC(=O)CSc1nc2nn(-c3ccccc3)c(=O)c-2c2n1CCCCC2", "note": "(stereo unspecified)", "TR-FRET ratio": 1600}
{"smiles": "Cc1cc(CNCc2c(C(=O)N(C)Cc3ccccc3)nc3ccccn23)nn1C", "TR-FRET ratio": 1760}
{"smiles": "Cc1cc(NC(=O)CSc2nc3c(cc2C#N)CCCCC3)no1", "TR-FRET ratio": 1930}
{"smiles": "Cc1cccc(NC(=O)c2ccc3ccccc3n2)n1", "TR-FRET ratio": "2320 (active)"}
{"smiles": "CN(C(=O)CSc1nncc2ccccc12)C1CCCCC1", "TR-FRET ratio": 1810}
{"smiles": "Cc1ccccc1CC1(CO)CCCN(Cc2ccc3c(c2)OCCO3)C1", "note": "(stereo unspecified)", "TR-FRET ratio": 1710}
{"smiles": "CC(C)CCN1C(=O)c2ccc(C(=O)Nc3cccc(S(N)(=O)=O)c3)cc2C1=O", "TR-FRET ratio": 1840}
{"smiles": "Cc1ccc(-c2cn3cc([N+](=O)[O-])ccc3n2)cc1", "TR-FRET ratio": 1970}
{"smiles": "CC(C)C(c1nnnn1C(C)(C)C)N1CCN(Cc2cccnc2)CC1", "note": "(stereo unspecified)", "TR-FRET ratio": 1760}
{"smiles": "Cc1ccc2nc(-c3cccc(Br)c3)cc(C(=O)Nn3cnnc3)c2c1", "TR-FRET ratio": 1660}
{"smiles": "COc1ccc(OCC(=O)Nc2nnc(-c3ccco3)s2)cc1", "TR-FRET ratio": "2500 (active)"}
{"smiles": "CCOC(=O)Cc1csc(SCc2cc(=O)oc3cc(O)ccc23)n1", "TR-FRET ratio": 1620}
{"smiles": "COc1cccc(NC(=S)NC(=O)c2c(Cl)c(C)nn2C)c1", "TR-FRET ratio": "2600 (active)"}
{"smiles": "Cc1cccc(NC(=O)c2sc(-c3ccccc3)nc2-c2ccc([N+](=O)[O-])cc2)c1", "TR-FRET ratio": 1770}
{"smiles": "CCOC(=O)Cc1csc(NC(=O)COc2ccc3c(C)cc(=O)oc3c2)n1", "TR-FRET ratio": "2450 (active)"}
{"smiles": "O=C(O)Cc1sc(-c2ccc(C(=O)O)cc2)nc1-c1ccccc1", "TR-FRET ratio": 1940}
{"smiles": "COc1ccc(S(=O)(=O)N(C)C)cc1NC(=O)CSc1ncccn1", "TR-FRET ratio": 1990}
{"smiles": "CCOc1ccc(CCNC(=O)CSc2cc(=O)n(C)c3ccc(Cl)cc23)cc1OCC", "TR-FRET ratio": 2230}
{"smiles": "CN1CCN(CC#CCC2(O)c3ccccc3-c3ccccc32)CC1", "TR-FRET ratio": 1610}
{"smiles": "S=c1[nH]nc(COc2ccccc2)n1-c1ccccc1", "TR-FRET ratio": 1980}
{"smiles": "C/C(CC(=O)Nc1cccc(F)c1)=N\\NC(=O)C(=O)NC1CCCCC1", "TR-FRET ratio": 1840}
{"smiles": "CC1(C)C(C=C(Cl)Cl)C1C(=O)N(Cc1ccc(Cl)cc1)C1CCS(=O)(=O)C1", "note": "(stereo unspecified)", "TR-FRET ratio": 1570}
{"smiles": "CSc1c(SCc2ccccc2)cnn(Cc2ccccc2)c1=O", "TR-FRET ratio": "2320 (active)"}
{"smiles": "Cc1cccc(OCc2ccc(C(=O)Nc3ccc(F)cc3)cc2)c1", "TR-FRET ratio": 1720}
{"smiles": "CN(NC(=O)C1CC(=O)N(c2ccccc2)C1)C1=NS(=O)(=O)c2ccccc21", "note": "(stereo unspecified)", "TR-FRET ratio": 1810}
{"smiles": "Cc1ccccc1-c1n[nH]c(=S)n1C", "TR-FRET ratio": 1660}
{"smiles": "O=S(=O)(NCc1ccccc1)c1ccc(S(=O)(=O)N2CCCC2)cc1", "TR-FRET ratio": 1770}
{"smiles": "CCN1CCN(CC(=O)c2cc(OC)c(OC)c(OC)c2)CC1", "TR-FRET ratio": 1990}
{"smiles": "CCCC(=O)OCC(=O)Nc1cc(Cl)ccc1[N+](=O)[O-]", "TR-FRET ratio": 1580}
{"smiles": "OCC1(CCc2ccccc2)CCN(Cc2ccc3nsnc3c2)CC1", "TR-FRET ratio": "2510 (active)"}
